Bioassay records: PubChem, Sanford-Burnham Center for Chemical Genomics
In the library only some 3.9% were active in any assay of this set; here they are far more common.
Peg3 promoter = inhibitors of Peg3 promoter; HeLa PEG-Prom luciferase reporter, luminescence, overnight; AID 588405; actives 1.7% (n = 360,000); inhibition, % at 20 µM;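 active = inhibition of at least 50% at 20 µM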
TROY NFkB inh = blocks TROY-dependent signaling in reporter cells | inhibition, % at 10 µM | AID 1347056 | Q293 LMP1-TROYcd NF-kB luciferase reporter, 4 h | actives 0.98% (n = 360,000);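 active = compounds whose plate-normalised and pattern-corrected inhibition of the luciferase reporter signal at the single screening dose is 50% or more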
CF NFkB inh = inhibitors of cystic fibrosis induced NF-kB; KKLEB NF-kB-GFP reporter, PAF-induced, GFP fluorescence overnight; inhibition, % at 5 µM; actives 0.86% (n = 360,000);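 active = at least 50% inhibition at 5 µM, scaled per plate between neutral and stimulator controls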;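 also: PAF is a Pseudomonas aeruginosa culture filtrate used as stimulus; plate controls were PAF-stimulated DMSO wells for no effect and unstimulated DMSO wells for full effect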
KKLEB tox = counter-screen for CF NF-kB inhibitors: cytotoxicity; KKLEB CF airway cells viability, ATPlite luminescence, overnight; stronger effect = lower value; cells stimulated with P. aeruginosa culture filtrate; activity change (cytotoxicity), % at 5 µM; actives 0.36% (n = 360,000); AID 602141;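 active = corrected activity change at or below -50% at 5 µM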
TWEAK Fn14 block = blocks TWEAK-Fn14 interaction in a reporter cell assay; inhibition, % at 10 µM; TWEAK-stimulated Fn14 reporter cells, luciferase luminescence, 8 h; actives 2% (n = 360,000); AID 1159606; in the data active = inhibition above about 50%
HIF-2a inh = inhibitors of HIF-2a; 786-0 RCC cells HIF-2a reporter, luciferase luminescence, overnight; actives 0.72% (n = 360,000); inhibition, % at 18.8 µM;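 active = inhibition of the luminescence signal of 40% or more relative to plate controls, in a single-dose primary screen at 18.75 µM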
An asterisk follows results filed as active; . = not tested or not shown.

SMILES	Peg3 promoter	TROY NFkB inh	CF NFkB inh	KKLEB tox	TWEAK Fn14 block	HIF-2a inh
CC1=C(C(=O)N(C)C)CC(CC(=O)NC2CCCC2)C(=O)N1CCCN1CCCC1=O (centres undefined)	4	-10	-18	9	-8	5
Cc1cnc(NC(=O)c2sc3ccccc3c2Cl)s1	8	49	-27	-54*	85*	12
O=C(c1ccc(C(F)(F)F)cc1)N1CCC(=O)N(C(CO)Cc2ccccc2)CC1 (centres undefined)	0	-29	19	4	70*	4
CN(C)c1ccc(/C=C/C(=O)c2ccccc2O)cc1	-200	50*	0	-5	58*	-288
CC(=O)Nc1ccc(S(=O)(=O)Nc2nc3ccccc3nc2Nc2cccc(S(N)(=O)=O)c2)cc1	-3	-10	8	-3	1	12
CCCc1c(C(=O)N/N=C/c2ccc(OCc3ccccc3)c(OC)c2)nnn1-c1nonc1N	-89	-8	-36	27	-26	-10
C/C(=N\Nc1ccc(C(=O)c2c(C)cc3ccccn23)cc1[N+](=O)[O-])c1ccc(O)cc1	26	19	69*	-62*	62*	12
COc1cc(-c2csc(N3CCOCC3)n2)cc(OC)c1OC	-9	-15	6	-3	-7	-1
COC(=O)c1cc(NC(=O)c2cccnc2)cc(C(=O)OC)c1	12	-27	-14	7	-4	16
O=C(Cc1ccccc1)Nc1ncnc2c1C(c1ccccc1)c1c(ccc3ccccc13)O2 (centres undefined)	53*	39	18	-13	51*	21
CCC1Nc2ncnc(N3CCCCC3)c2N(Cc2ccccc2)C1=O (centres undefined)	20	-11	4	5	7	16
CN(C)CCOc1ccc2c(c1)C(=O)C(=Cc1ncc([N+](=O)[O-])n1C)C2	103*	18	-64	-16	0	21
Cc1[nH][nH]c(=O)c1C(c1c(C)[nH][nH]c1=O)c1cn(Cc2ccccc2Cl)c2ccccc12	56*	16	68*	-37	29	14
CC(=O)/C(N=Nc1cc2c(cc1[N+](=O)[O-])OCCO2)=C(\C)O	8	-4	-68	-1	-36	6
O=C(CCNC(=O)C1CCN(S(=O)(=O)c2ccccc2)CC1)NCc1ccccn1	-2	2	-1	18	-3	4
COc1ccc(C2CC(c3ccc4ccccc4c3)=NN2C(=O)CNC2CCCCC2)cc1 (centres undefined)	90*	27	30	-31	15	-104
Cc1ccc(-c2cnc(-c3ccncc3)o2)cc1	-240	-39	-10	17	-16	-239
CCN(CC)CCC(=O)Nc1cccc2c1C(=O)c1ccccc1C2=O	107*	-103	-122	-1	-26	34
Cc1cccc2cc(-c3nc4ccc(C(=O)O)cc4[nH]3)c(=O)oc12	22	1	-4	-3	85*	-24
Nc1c(N(CCC2=CCCCC2)C(=O)CCCOc2ccccc2)c(=O)[nH]c(=O)n1Cc1ccccc1	13	-3	6	-4	16	11
Cc1cc(C(=O)COC(=O)c2cccc(NS(C)(=O)=O)c2)c(C)n1CC1CCCO1 (centres undefined)	39	76*	15	-17	92*	8
CC(CNC(=O)c1cc(COc2ccc3ncccc3c2)on1)c1ccccc1 (centres undefined)	48	54*	21	-22	60*	24
Clc1ccc2oc3c(Cl)ncnc3c2c1	84*	-4	20	-15	-17	18
O=C(Cc1ccccc1)N/N=C\c1ccc(Br)o1	-17	-22	4	6	1	-34
CCOC(=O)c1nn(-c2c(C)n(C)n(-c3ccccc3)c2=O)cc1O	13	.	-4	8	61*	9
SMILES	Peg3 promoter	TROY NFkB inh	CF NFkB inh	KKLEB tox	TWEAK Fn14 block	HIF-2a inh
Cc1cc(N)n2nc(C)c(-c3ccc(Cl)cc3)c2n1	15	-9	3	-19	8	0
Cc1ccccc1N=CC1=C(O)c2ccccc2C1=O	19	78*	-43	-60*	106*	-13
COc1ccc(-c2[nH]ncc2CNC(C)c2cn(C)nc2C)c(F)c1 (centres undefined)	1	-16	11	-7	65*	20
Cc1cc(=O)[nH]c(SCC(=O)Nc2ccc(S(=O)(=O)N3CCCCC3)cc2)n1	-7	-5	-13	-4	4	16
COc1cc(/C=N/Nc2nc(C)cc(C)n2)ccc1OC(=O)c1ccco1	-16	0	0	-6	10	-21
O=C1NC(=O)C2(C=C(c3ccccc3)C(O)(c3ccccc3)C2)N1 (centres undefined)	0	8	-20	8	-8	12
N#CC(Sc1ccccn1)c1ccc(Cl)cc1Cl (centres undefined)	8	-15	6	11	8	0
O=C(/C=C/c1cn(-c2ccccc2)nc1-c1cccnc1)N1CCCC1	7	44	-1	8	23	9
N#C/C(=N/Nc1ccc(OC(F)(F)F)cc1)C(N)=S	-169	49	64*	-48	80*	-256
CC(C)C(=O)N1CCN(c2ccccc2NC(=O)c2ccc3c(c2)OCCO3)CC1	18	9	-2	-12	-7	14
COc1ccc(CN2CCN(c3ncnc4scc(-c5ccc(F)cc5)c34)CC2)cc1	19	-4	14	-4	-17	9
CC1CN(C(=O)COC(=O)c2ccc(O)cc2)CC(C)O1 (centres undefined)	12	7	-3	0	9	11
CCS(=O)(=O)c1ccc(OC)c(N=Nc2ccc(O)c3ncccc23)c1	-2	-7	2	7	4	16
COC(=O)c1[nH]c2cccc(OC)c2c1NC(=O)CN1CC(C)OC(C)C1 (centres undefined)	4	-3	-5	-9	-8	26
CCc1ccc(-c2cn(-c3nc(C)cc(C)n3)c(=N)o2)cc1	-6	-1	16	-11	91*	-104
COc1ccccc1-c1cc(C(F)(F)F)nc(S(=O)(=O)CCCC(=O)Nc2cccnc2Cl)n1	111*	62*	72*	-55*	82*	34
C=CCOc1ccccc1CNc1ccc2c(c1)OCCO2	-3	85*	11	-15	91*	13
CCN(CC)S(=O)(=O)c1cccc(NC(=O)COC(=O)c2[nH]c(C)c(C(C)=O)c2C)c1	8	50	-10	13	65*	-14
CCOc1ccc(NC2=C(OC)C(=O)c3ccccc3C2=O)cc1	-110	-57	32	0	-22	-144
